# CYP2C19 activ: human CYP2C19 activators, primary screen, biochemical, luminescence. Cytochrome P450 2C19 (Homo sapiens), P33261. recombinant CYP2C19, luciferin-H EGE luminescence; active compounds read high; 0 = fully inhibited enzyme, 1 = untreated enzyme. activation factor at 5 µM. 96,000 tested, under 10 active;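 active = activation factor of at least 2 at 5 µM in the primary screen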;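 also: 0 = wells with 2.5 mM tranylcypromine and 1 = vehicle-only wells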
# CYP2C9 inh: blockers of cytochrome P450 2C9 activity – biochemical, luminescence, ADME assay, primary screen; CYP2C9 Supersomes, luciferin-H conversion; actives 20% (n = 96,000); AID 777, 2007; P11712; inhibition, % at 5 µM;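 active = blocking of liver enzyme CYP2C9 beyond about 50% at 5 µM, limit read from the data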
# CD11b adhes inh: inhibitors of CD11b/CD18 adhesion to fibrinogen, primary screen, K562 cells, luminescence. Integrin beta-2 (Homo sapiens) + Integrin alpha-M (Homo sapiens), P05107+P11215. ATPlite luminescence; Mn2+ added to activate the integrin. inhibition, % at 10 µM. actives 0.54% (n = 93,000);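 active = primary inhibition of 50% or more at 10 µM, then 40% or more on retest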
# Target sequence (P05107 whole entry, looked up, other chains not shown): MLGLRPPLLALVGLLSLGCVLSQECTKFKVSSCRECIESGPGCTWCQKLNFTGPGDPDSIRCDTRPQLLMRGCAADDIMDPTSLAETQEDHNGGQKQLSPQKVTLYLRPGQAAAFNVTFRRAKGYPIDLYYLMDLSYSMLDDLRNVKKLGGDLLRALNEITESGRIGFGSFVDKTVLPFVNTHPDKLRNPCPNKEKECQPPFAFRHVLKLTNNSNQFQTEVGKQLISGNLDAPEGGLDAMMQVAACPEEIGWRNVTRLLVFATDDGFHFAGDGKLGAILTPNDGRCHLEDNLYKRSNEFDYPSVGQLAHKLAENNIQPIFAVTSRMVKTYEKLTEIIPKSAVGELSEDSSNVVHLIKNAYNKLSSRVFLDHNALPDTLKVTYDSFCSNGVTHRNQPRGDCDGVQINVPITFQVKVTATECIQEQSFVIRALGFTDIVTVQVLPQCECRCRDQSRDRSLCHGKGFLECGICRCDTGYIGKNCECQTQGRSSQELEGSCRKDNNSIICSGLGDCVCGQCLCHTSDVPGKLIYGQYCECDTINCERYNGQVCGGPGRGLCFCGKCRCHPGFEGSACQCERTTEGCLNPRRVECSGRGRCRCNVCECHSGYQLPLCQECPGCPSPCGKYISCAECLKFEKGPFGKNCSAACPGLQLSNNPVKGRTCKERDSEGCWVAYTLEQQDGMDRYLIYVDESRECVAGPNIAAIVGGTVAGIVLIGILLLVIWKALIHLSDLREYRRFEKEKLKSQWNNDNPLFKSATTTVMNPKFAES
# CYP2C19 inh: blockers of cytochrome P450 2C19 activity – biochemical, luminescence, ADME assay, primary screen. P33261. CYP2C19 Supersomes, luciferin-H EGE luminescence, 30 min. inhibition, % at 5 µM. actives 21% (n = 96,000);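 active = CYP2C19 inhibition above a set limit at 5 µM in the primary screen, cut at about 50% in these data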;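 also: plate controls were negative control wells for no effect and 2.5 mM tranylcypromine positive control for full effect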
# CYP2C9 act: human CYP2C9 activators, primary screen, biochemical, luminescence. Cytochrome P450 2C9 (Homo sapiens), P11712. recombinant CYP2C9, luciferin-H conversion; active compounds read high; factor 1 = untreated enzyme, 0 = blocked. activation factor at 5 µM. actives 1.4% (n = 96,000). AID 1024, 2008;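 active = activation factor of 2 or more for CYP2C9 at a 5 µM dose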;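 also: 0 = sulfaphenazole-blocked wells and 1 = vehicle-only wells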
# CD11b adhes enh: enhancers of CD11b/CD18 adhesion to fibrinogen, primary screen, K562 cells, luminescence; ATPlite luminescence; activation, % at 10 µM; actives 0.07% (n = 93,000); AID 1499, 2009;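 active = 10 µM primary screen giving 50% or more activity, confirmed by 40% or more on retest at that dose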
# * = called active by the depositor; x = not tested or not shown. An excerpt weighted towards active compounds, which were near 28% of everything screened.
SMILES,CYP2C19 activ,CYP2C9 inh,CD11b adhes inh,CYP2C19 inh,CYP2C9 act,CD11b adhes enh
COCCn1c(COc2cccc(OC)c2)nnc1SCC(=O)N1CCOCC1,1,3.0,2.8,-1.6,1,1.1
CCn1c(=O)c2c(nc(SCC(=O)NCC3CCCO3)n2C)n(C)c1=O (configuration not stated),1,-12.1,-9.1,-4.3,1.1,-4.2
O=S1(=O)CCC(NC(=S)N2CCCCCC2)C1 (configuration not stated),x,x,-2.1,x,x,-4.4
COc1ccc(S(=O)(=O)N2CCN(CC(=O)Nc3ccc(C)c(F)c3)CC2)cc1,0.2,-18.4,-0.3,81.9*,1.2,2.1
CCOc1cccc(CNCCO)c1OCc1ccc(Cl)cc1Cl,x,x,17.3,x,x,-5.7
Cc1ccc(C)c(NC(=S)NC(NC(=O)N(C)C)C(Cl)(Cl)Cl)c1 (configuration not stated),0.3,77.9*,-26.4,69.8*,0.2,4.4
O=C1c2cccc3c(O)ccc(c23)C(=O)N1Cc1ccccc1,0.4,-50.9,65.5*,63.5*,1.5,-2.6
COc1cccc(OCC(=O)NN=C2c3ccccc3-c3ccccc32)c1,0.7,-66.6,x,33.1,1.7,x
Cn1c(-c2cccc(Br)c2)cnc1NCc1cccnc1,0.2,64.3*,10.9,77.2*,0.4,-3.2
O=C(/C=C/c1ccccc1)c1ccccn1,0.5,27.2,x,51.2*,0.7,x
COc1ccc(OC)c(NC(=O)CSC2=NCCS2)c1,0.6,5.1,-3.5,42.1,0.9,-1.9
CCOc1cccc(OCCCNCCCOC)c1,1.1,-2.4,x,-7.7,1,x
O=S(=O)(c1ccc2c(c1)nc(COc1ccc(Cl)cc1)n2CC1CCCO1)N1CCOCC1 (configuration not stated),0.9,34.1,-5.4,8.5,0.7,3.4
CN(C)C(C(=O)NC1CCCCC1)c1ccc(Cl)cc1 (configuration not stated),0.4,29.1,-1.0,56.1*,0.7,-1.8
CCOC(=O)C1C(=O)NC(SCC(=O)OC)=C(C#N)C1c1ccccc1OCC (configuration not stated),0.3,27.0,0.4,67.5*,0.7,0.5
CCCCCCCCCCNC(=O)C(=O)Nc1ccccn1,0.4,1.3,8.6,55.3*,1,0.6
CC(C)Oc1ccc(N2CC(C(=O)Nc3ccccc3F)CC2=O)cc1 (configuration not stated),1.2,31.5,-12.9,-15.3,0.7,5.4
CCOc1ccc(N(CC)S(=O)(=O)c2ccc3c(c2)n(C)c(=O)c(=O)n3C)cc1,1,43.5,-11.4,-2.7,0.6,0.3
Cc1nnc(-c2cnn(C)c2N)n1Cc1cccc(Cl)c1,0.9,3.7,7.5,8.7,1,-5.4
CCN(Cc1ccncc1)C(=O)C1CCN(S(=O)(=O)c2cccs2)CC1,0.2,98.7*,3.2,79.7*,0,-3.1
CC(OC(=O)c1cccs1)C(=O)NCc1cccs1 (configuration not stated),0,62.0*,-17.5,95.2*,0.4,-3.8
Cc1ccccc1C(=O)/C=C1\NC(=O)CS1,0.9,15.2,-4.4,6.8,0.8,1.6
Cn1ncc(N=Cc2ccccc2)c1C(=O)Nc1cccc(Cl)c1,1.1,55.7*,0.4,-15.0,0.4,55.4
CCOc1cc(S(=O)(=O)N(CC)CC)ccc1F,0.1,-131.5,3.0,94.8*,2.3*,10.7
O=C(/C=C/c1ccc(Cl)cc1Cl)NCCN1CCOCC1,0.9,-15.6,-9.7,9.2,1.2,3.1
SMILES,CYP2C19 activ,CYP2C9 inh,CD11b adhes inh,CYP2C19 inh,CYP2C9 act,CD11b adhes enh
COc1ccc(C(C(=O)NC2CCCC2)N(Cc2ccc(F)cc2)C(=O)c2ccn[nH]2)cc1OC (configuration not stated),0.7,-0.3,x,33.4,1,x
Cc1ccccc1Sc1c(C#N)c(-c2ccccc2)nn1C,0.8,26.7,14.1,17.7,0.7,1.4
CCc1cc(-c2n[nH]c(=S)n2C(C)c2ccccc2)cs1 (configuration not stated),0.2,86.9*,5.5,81.5*,0.1,1.0
COc1ccc(/C=N\NC(=O)c2ccc(=O)[nH]n2)cc1O,x,x,-11.7,x,x,2.8
CCCCCCn1c(NCC)nc2c1c(=O)[nH]c(=O)n2C,1,-15.4,8.4,-1.7,1.2,4.7
CCOC(=O)C1=C(CC)Nc2ccccc2N=C1NC(=O)c1ccc(S(=O)(=O)N(C)C)cc1,0.1,92.6*,-1.2,92.0*,0.1,0.8
O=C(CNC(=O)C12CC3CC(CC(C3)C1)C2)N1CCN(S(=O)(=O)/C=C/c2ccccc2)CC1,x,x,-5.4,x,x,6.3
CCNC(=O)COn1c(SCC(=O)NCC)nc2ccccc2c1=O,0.8,16.1,x,24.5,0.8,x
COc1ccc(-c2nc(Cn3c(SCc4ccccc4F)nc4ccncc43)c(C)o2)cc1,0,73.3*,-5.4,96.7*,0.3,-0.8
O=C(Cc1cn2ccsc2n1)Nc1nc2c(s1)CCCC2,0.5,52.1*,4.6,47.3,0.5,-0.9
COCCNc1oc(-c2ccc(Cl)cc2)nc1C#N,0.2,73.4*,x,79.2*,0.3,x
COc1cc(OC)cc(C(=O)Nc2cc(NC(=O)c3ccco3)ccc2OC)c1,0.8,32.9,-7.6,24.9,0.7,-2.8
CCOC(=O)c1ccc(NS(=O)(=O)c2cccc3nsnc23)cc1,0.6,77.7*,x,36.7,0.2,x
O=[N+]([O-])c1ccc(/C=N/Nc2nc(N3CCCCC3)nc(N3CCCCC3)n2)o1,0.9,-4.2,-1.3,5.6,1,-4.1
O=C(Oc1cccc(Nc2ncnc3ccccc23)c1)c1ccccc1Cl,0.9,57.2*,96.2,13.9,0.4,-8.6
CCCCc1n[nH]c2c1/C(=N/O)CC(c1ccccc1)C2 (configuration not stated),0.6,17.8,x,39.6,0.8,x
CCOC(=O)c1c(NC(=O)CN2CCOCC2)sc2c1CCCC2=O,0.8,51.4*,2.3,18.3,0.5,-1.4

# High-throughput results deposited in PubChem by Sanford-Burnham Center for Chemical Genomics.
